Source: PubChem BioAssay
Active and inactive are the calls of the source.

Assays:
Albumin (Bos taurus) = Albumin (Bos taurus) (UniProt P02769); experiment: bovine serum albumin binders on microarray, profiling panel, artefact control for SMM control protein annotation, biochemical, small-molecule microarray, Alexa647 label, 635/667 nm fluorescence (AID 1118); conditions: BSA-A647 binding, fluorescence 635 nm, higher = more signal;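 note: score merges 667 nm emission intensity and signal-to-noise per printed compound spot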
[1] = small-molecule microarray binders of probe aXIP, primary screen, biochemical, NeuroSMM set, 635/667 nm fluorescence (AID 1119); conditions: higher = more signal, called active from +8 up or from −8 down;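 note: probe is the protein aXip251-270 applied at 1 µg/mL to compound-printed slides; binding of probe to printed compounds measured as 667 nm fluorescence plus signal to noise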
[2] = small-molecule binders of probe aNOTCH3, primary screen, biochemical, small-molecule microarray, 635/667 nm fluorescence (AID 1120); conditions: higher = more signal;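 note: probe is a biotin-tagged antibody raised against NOTCH3 rather than NOTCH3 protein; score merges spot fluorescence near 667 nm with spot signal to noise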
[3] = small-molecule binders of probe aNOTCH2, primary screen, biochemical, small-molecule microarray, 635/667 nm fluorescence (AID 1121); conditions: higher = more signal;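 note: score merges feature fluorescence read at 667 nm with its signal to noise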
[4] = target: Carbonic anhydrase 2 (Homo sapiens) (UniProt P00918); experiment: CAII small-molecule binders, profiling panel, biochemical, small-molecule microarray, Alexa647-labelled CAII (AID 1122); conditions: CAII-A647 binding fluorescence, higher = more signal
[5] = COS7 lysate on small-molecule microarray, probe aHis, 635 nm (AID 1123); conditions: COS7 cell lysate, fluorescence, higher = more signal;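 note: z-score combines 667nm fluorescence intensity with signal-to-noise per printed compound spot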
[6] = compound binding in COS7 lysate, probe aLAP1, primary screen, cell lysate, small-molecule microarray (AID 1124); conditions: probe aLAP1, fluorescence, higher = more signal;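 note: lysate comes from COS7 cells expressing LAP1 and is applied at 0.3 µg/mL; score merges spot fluorescence near 667 nm with signal-to-noise over triplicate slides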
Sam68 (KHDRBS1) = experiment: Sam68 small-molecule binders, primary screen, biochemical, small-molecule microarray, 635 nm fluorescence (AID 1125); conditions: small-molecule microarray binding, higher = more signal;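 note: score merges 667 nm channel intensity with signal to noise over triplicate slides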
[7] = test system: Chordin-like protein 2 (CHRDL2); experiment: CHRDL2 small-molecule binders, primary screen, biochemical, small-molecule microarray, 635 nm fluorescence (AID 1126); conditions: small-molecule microarray binding, fluorescence 635 nm; higher = more signal;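 note: printed compound slides probed with Chrdl2 protein at 4 µg/mL for 1 h at 4 C; score merges 667 nm emission intensity with signal to noise over three replicate slides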
[8] = target: Concanavalin-A (Canavalia ensiformis) (UniProt P02866); experiment: ConA small-molecule binders, primary screen, artefact control for SMM control protein annotation, biochemical, small-molecule microarray, Alexa647 label, 635 nm (AID 1127); conditions: ConA-A647 binding fluorescence, higher = more signal;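 note: z combines 667 nm emission intensity with signal-to-noise across three replicate slides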
[9] = anti-His antibody binders, primary screen, artefact control for SMM control protein annotation, biochemical, small-molecule microarray, 635 nm fluorescence (AID 1128); conditions: anti-His Alexa647 antibody binding, higher = more signal;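 note: score merges feature fluorescence with signal-to-noise for each printed compound spot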
[10] = test system: Human papillomavirus type 1a E7 protein (residues 1-88); experiment: HPV1a E7 small-molecule binders, primary screen, biochemical, small-molecule microarray, residues 1-88, 635 nm (AID 1129); conditions: small-molecule microarray binding, fluorescence 635 nm; higher = more signal
[11] = target: Focal adhesion kinase 1 (Homo sapiens) (UniProt Q05397); experiment: small-molecule microarray binders of FAK, primary screen, biochemical, 635/667 nm fluorescence, BSA, DTT (AID 1130); conditions: PTK2 binding, 635 nm fluorescence, higher = more signal;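 note: composite of spot emission at 667 nm and signal to noise over triplicate slides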
[12] = test system: Fibrinogen (Alexa647-labelled); experiment: fibrinogen binders on compound microarrays, profiling panel, artefact control for SMM control-protein annotation, biochemical, small-molecule microarray, 635/667 nm fluorescence (AID 1131); conditions: fibrinogen-A647 binding fluorescence, higher = more signal;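 note: z-score merges 667 nm fluorescence with per-spot signal-to-noise over triplicate slides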
[13] = target: Follistatin (Homo sapiens) (UniProt P19883); experiment: follistatin binders on small-molecule microarrays, primary screen, biochemical, small-molecule microarray, 635/667 nm fluorescence (AID 1132); conditions: FST binding, 635 nm fluorescence, higher = more signal
[14] = target: Fibroblast growth factor 2 (Homo sapiens) (UniProt P09038); experiment: FGF2 binders on small-molecule microarrays, primary screen, biochemical, small-molecule microarray, 635/667 nm fluorescence (AID 1133); conditions: small-molecule microarray binding, FGF2, fluorescence 635/667; higher = more signal
[15] = mitochondrial membrane potential change in A549 cells, profiling panel, cell-based, JC-1 fluorescence, basal, 24 h, 100 nL (AID 1138); conditions: higher = more signal;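 note: A549 lung adenocarcinoma cells under basal conditions with no added stimulus; test concentration not given here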
Lefty1 = Lefty1 binders on small-molecule microarrays, primary screen, biochemical, small-molecule microarray, 635/667 nm fluorescence (AID 1139); conditions: small-molecule microarray binding, fluorescence 635/667; higher = more signal
[16] = test system: wheat germ agglutinin (Triticum aestivum), Alexa647-labelled; experiment: wheat germ agglutinin binders on compound microarrays, profiling panel, artefact control for SMM control-protein annotation, biochemical, small-molecule microarray, 635/667 nm fluorescence (AID 1140); conditions: WGA-A647 binding, 635 nm fluorescence, higher = more signal;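 note: score merges 667 nm feature emission with signal to noise over triplicate slides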
[17] = target: Luciferin 4-monooxygenase (Photinus pyralis) (UniProt P08659); experiment: firefly luciferase enzyme inhibitors, primary screen, biochemical, luminescence, purified enzyme, 2006 set (AID 1141); conditions: SteadyGlo luminescence, 30 min, higher = more signal, called active from +8 up or from −8 down;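 note: cell-free assay with purified firefly luciferase at 100 ng per well in PBS; test concentration not given here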
Chain of Luciferin 4-monooxygenase (Photinus pyralis) (P08659 whole entry, looked up): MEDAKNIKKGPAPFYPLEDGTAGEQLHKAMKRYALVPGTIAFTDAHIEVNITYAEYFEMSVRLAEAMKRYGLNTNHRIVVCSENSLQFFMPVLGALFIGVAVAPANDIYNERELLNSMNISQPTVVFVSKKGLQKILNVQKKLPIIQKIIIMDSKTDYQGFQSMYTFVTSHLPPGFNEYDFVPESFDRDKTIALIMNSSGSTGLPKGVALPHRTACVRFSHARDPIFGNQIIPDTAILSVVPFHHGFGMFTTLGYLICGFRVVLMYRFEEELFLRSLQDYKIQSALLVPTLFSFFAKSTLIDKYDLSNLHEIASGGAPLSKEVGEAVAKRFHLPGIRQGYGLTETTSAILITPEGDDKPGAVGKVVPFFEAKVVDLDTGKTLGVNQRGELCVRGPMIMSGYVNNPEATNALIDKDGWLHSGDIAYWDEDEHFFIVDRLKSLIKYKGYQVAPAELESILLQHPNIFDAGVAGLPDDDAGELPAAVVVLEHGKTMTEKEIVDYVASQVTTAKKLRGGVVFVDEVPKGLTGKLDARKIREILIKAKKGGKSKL

Chain of Albumin (Bos taurus) (P02769 whole entry, looked up): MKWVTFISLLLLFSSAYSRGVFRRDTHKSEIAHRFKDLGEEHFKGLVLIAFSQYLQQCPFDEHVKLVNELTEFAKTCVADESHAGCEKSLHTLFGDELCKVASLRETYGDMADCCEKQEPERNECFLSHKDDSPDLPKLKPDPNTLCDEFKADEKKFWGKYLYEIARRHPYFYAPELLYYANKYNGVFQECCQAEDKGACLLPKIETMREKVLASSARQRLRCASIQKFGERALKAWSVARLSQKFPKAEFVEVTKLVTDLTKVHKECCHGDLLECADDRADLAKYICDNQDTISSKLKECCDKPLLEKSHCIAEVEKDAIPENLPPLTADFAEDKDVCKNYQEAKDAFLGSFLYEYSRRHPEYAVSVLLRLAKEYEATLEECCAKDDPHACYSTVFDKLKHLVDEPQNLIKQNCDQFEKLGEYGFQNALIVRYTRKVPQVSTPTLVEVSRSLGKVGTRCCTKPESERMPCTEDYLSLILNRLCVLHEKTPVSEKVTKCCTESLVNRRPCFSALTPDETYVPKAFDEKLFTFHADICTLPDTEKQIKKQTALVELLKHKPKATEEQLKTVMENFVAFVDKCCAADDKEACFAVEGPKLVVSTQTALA
Chain of Fibroblast growth factor 2 (Homo sapiens) (P09038 whole entry, looked up): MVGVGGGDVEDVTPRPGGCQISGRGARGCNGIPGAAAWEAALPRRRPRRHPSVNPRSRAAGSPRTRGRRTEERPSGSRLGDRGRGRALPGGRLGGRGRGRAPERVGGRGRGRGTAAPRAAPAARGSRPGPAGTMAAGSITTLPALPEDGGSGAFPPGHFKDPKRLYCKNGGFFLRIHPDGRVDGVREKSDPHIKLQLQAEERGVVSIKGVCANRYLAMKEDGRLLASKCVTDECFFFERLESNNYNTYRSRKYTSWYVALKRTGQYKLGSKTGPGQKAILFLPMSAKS
Chain of Concanavalin-A (Canavalia ensiformis) (P02866 whole entry, looked up): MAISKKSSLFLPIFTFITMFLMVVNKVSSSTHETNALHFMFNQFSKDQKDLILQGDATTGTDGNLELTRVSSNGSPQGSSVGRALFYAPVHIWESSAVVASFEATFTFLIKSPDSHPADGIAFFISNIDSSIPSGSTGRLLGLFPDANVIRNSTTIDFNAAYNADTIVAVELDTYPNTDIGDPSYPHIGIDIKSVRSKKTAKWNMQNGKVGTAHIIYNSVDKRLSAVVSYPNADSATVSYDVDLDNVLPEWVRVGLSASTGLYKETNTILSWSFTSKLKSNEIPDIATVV
Chain of Follistatin (Homo sapiens) (P19883 whole entry, looked up): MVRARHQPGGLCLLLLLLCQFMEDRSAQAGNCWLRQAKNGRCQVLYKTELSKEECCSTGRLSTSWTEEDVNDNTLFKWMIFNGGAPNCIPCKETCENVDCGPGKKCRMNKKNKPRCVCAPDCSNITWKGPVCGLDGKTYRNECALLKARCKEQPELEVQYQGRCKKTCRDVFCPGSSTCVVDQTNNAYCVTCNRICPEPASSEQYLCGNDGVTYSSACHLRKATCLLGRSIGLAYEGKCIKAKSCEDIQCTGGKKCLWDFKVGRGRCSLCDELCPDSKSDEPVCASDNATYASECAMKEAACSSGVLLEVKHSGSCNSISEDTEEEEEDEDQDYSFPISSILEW
Chain of Focal adhesion kinase 1 (Homo sapiens) (Q05397 whole entry, looked up): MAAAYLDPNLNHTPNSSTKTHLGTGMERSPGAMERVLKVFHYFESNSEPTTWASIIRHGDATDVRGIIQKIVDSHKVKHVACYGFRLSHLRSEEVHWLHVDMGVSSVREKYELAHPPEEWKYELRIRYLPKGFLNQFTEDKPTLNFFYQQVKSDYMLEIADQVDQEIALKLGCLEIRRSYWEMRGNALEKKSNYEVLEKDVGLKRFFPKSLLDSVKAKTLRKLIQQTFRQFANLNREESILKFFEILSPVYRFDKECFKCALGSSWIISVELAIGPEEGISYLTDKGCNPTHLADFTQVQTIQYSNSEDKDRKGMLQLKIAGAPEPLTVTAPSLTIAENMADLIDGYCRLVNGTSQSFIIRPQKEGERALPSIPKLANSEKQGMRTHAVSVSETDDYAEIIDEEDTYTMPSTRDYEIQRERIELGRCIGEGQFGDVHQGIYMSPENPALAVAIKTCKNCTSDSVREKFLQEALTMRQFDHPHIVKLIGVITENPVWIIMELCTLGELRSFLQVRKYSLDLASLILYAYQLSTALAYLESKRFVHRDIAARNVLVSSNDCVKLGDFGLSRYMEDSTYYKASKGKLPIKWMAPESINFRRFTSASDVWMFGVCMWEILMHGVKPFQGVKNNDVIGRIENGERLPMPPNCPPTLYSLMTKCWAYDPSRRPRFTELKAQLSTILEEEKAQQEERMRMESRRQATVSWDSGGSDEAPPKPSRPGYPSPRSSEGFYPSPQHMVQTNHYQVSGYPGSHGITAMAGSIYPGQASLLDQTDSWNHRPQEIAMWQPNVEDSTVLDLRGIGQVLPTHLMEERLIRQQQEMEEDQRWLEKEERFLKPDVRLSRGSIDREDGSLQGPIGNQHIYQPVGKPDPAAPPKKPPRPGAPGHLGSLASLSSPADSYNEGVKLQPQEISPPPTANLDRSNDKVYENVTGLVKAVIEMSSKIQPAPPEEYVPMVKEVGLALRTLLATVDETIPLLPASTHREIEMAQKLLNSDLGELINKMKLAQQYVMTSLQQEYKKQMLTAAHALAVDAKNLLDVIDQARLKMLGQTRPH

SMILES | composite z-score (Albumin (Bos taurus)) | composite Z-score [1] | composite z-score [2] | composite z-score [3] | composite z-score [4] | composite z-score [5] | composite z-score [6] | composite z-score (Sam68 (KHDRBS1)) | composite z-score [7] | composite z-score [8] | composite z-score [9] | composite z-score [10] | composite z-score [11] | composite z-score [12] | composite z-score [13] | composite z-score [14] | z-score [15] | composite z-score (Lefty1) | composite z-score [16] | z-score [17]
CC(C)CON=C1[C@H]2CCn3c(=O)n(C)c(=O)n3[C@H]2[C@H](O)[C@@H]2O[C@H]12 | -0.0213 | -0.483 (inactive) | 0.236 | -0.139 | -0.148 | -0.818 | 0.854 | 0.471 | 0.783 | 0.328 | 0.457 | 0.398 | 0.0335 | 0.413 | 0.581 | 0.411 | 0.563 | 1.02 | 0.324 | -0.571 (inactive)
CC(C)[C@H](NC(=O)OC(C)(C)C)[C@@H](O)CC(=O)C(C)(C)C | -0.269 | -0.382 (inactive) | -0.178 | -0.152 | -0.163 | 0.163 | -0.0769 | -0.0938 | 0.591 | 0.188 | -0.007 | -0.195 | -0.402 | 0.0622 | 0.359 | 0.516 | 0.109 | 0.627 | -0.0466 | 0.0879 (inactive)
COC(=O)CC=C1c2ccccc2[C@H](OC)[C@H]1C | -0.8 | 0.272 (inactive) | 0.0026 | -0.0614 | -0.36 | -0.316 | -0.441 | -0.742 | 0.523 | -0.334 | -0.706 | -0.352 | -0.102 | -0.479 | -0.0211 | 0.621 | -0.612 | 0.338 | -0.488 | 0.469 (inactive)
COC(=O)CC=C[C@@H](C)[C@@H](C=NOC[C@@H](O)COCc1ccco1)NS(=O)(=O)c1ccc(C)cc1 | -1.17 | -0.553 (inactive) | -0.169 | -0.0854 | -0.485 | -1.36 | -0.504 | -0.866 | 1.52 | -2.76 | 0.13 | -1.94 | -0.432 | -1.03 | 1.29 | 0.542 | -0.383 | 0.915 | -0.681 | 0.167 (inactive)
O=C1CCCC=C1C(O)C1CCCCC1 (stereo not given) | -0.0548 | -0.0549 (inactive) | -0.0325 | -0.0818 | -0.102 | 0.181 | -0.607 | -0.429 | 0.214 | -0.275 | -0.481 | -0.568 | -0.365 | -0.206 | 0.316 | -0.297 | 0.168 | 0.562 | -0.0135 | -0.376 (inactive)
COC(=O)[C@H](Cc1ccccc1)NC(=O)[C@@H](C)CO | 0.317 | 0.047 (inactive) | 0.226 | -0.181 | 0.465 | 0.207 | 0.143 | 0.48 | 0.501 | -1.01 | 0.0868 | -0.196 | -0.233 | 0.115 | 1.28 | 0.592 | -1.2 | 1.5 | 0.821 | 0.716 (inactive)
CC(C)=CCCC(C)=CCON=C1C[C@@H](O)[C@@H](O)[C@@H]2[C@@H]3C(=O)N(C4CCCCC4)C(=O)[C@@H]3CC[C@H]12 | -0.207 | 1.59 (inactive) | -0.0784 | -0.164 | 0.106 | 0.0252 | 0.514 | 1.07 | 1.07 | 0.48 | 0.857 | 0.573 | 1.12 | 0.573 | 1.06 | 1.25 | 0.292 | 1.48 | -0.0924 | -0.0223 (inactive)
Cc1ccc(S(=O)(=O)N[C@@H]2COC(=O)CC=C[C@@H](C)[C@H](NS(=O)(=O)c3ccc(C)cc3)COC(=O)[C@H](C)NC(=O)CC=C[C@H]2C)cc1 | -0.953 | -0.211 (inactive) | -0.0647 | -0.0808 | -0.548 | -1.18 | -0.108 | -1.17 | 0.835 | -1.46 | -0.563 | -0.676 | -0.1 | -0.111 | 0.72 | 0.499 | 0.73 | 0.61 | 0.0658 | -0.743 (inactive)
C[C@@H]1CC[C@H]2C(=O)OC(CN3C(=O)c4ccccc4C3=O)CN2[C@H]1c1ccc(Br)cc1 (stereo not given in full) | 0.808 | 0.372 (inactive) | -0.0984 | 0.178 | 0.305 | 0.787 | 0.376 | 0.438 | 0.333 | 0.781 | 0.194 | 0.731 | 0.246 | 0.377 | -0.145 | -0.204 | 0.0226 | 0.117 | 0.681 | -0.796 (inactive)
